Test results reported in the supplement of paper PMC7411054.
Where a name gives a salt, the structure may show the parent alone.

Assays:
Conditions in all cases: treatment time: 24 h
A549-ACTB-RAB5A [1] = assay: lowest phenotypically active concentration; higher = less potent
Summary of the method: (§1)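 After 24 h at 0.3, 1, 3 or 9 µM, with four wells per treatment, fifteen gene-edited A549, HepG2 and WPMY1 reporter lines carrying BFP, GFP and RFP/FusionRed were imaged live. Each well's live-cell features were expressed relative to solvent control wells. Deviation required ≥3 of 4 wells past the 95th percentile of control Euclidean distances, and reproducibility a median replicate Pearson correlation over the 95th percentile of non-replicates. Phenotypic activity rested on both.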

A549-CANX-COX4 [2] = assay: as above
Summary of the method: as §1

A549-GM130-SQSTM1 [3] = assay: as above
Summary of the method: as §1

A549-TP53BP1-CLTA [4] = assay: as above
Summary of the method: as §1

A549-TUBA1B-RELA [5] = assay: as above
Summary of the method: as §1

HepG2-GM130-SQSTM1 [6] = assay: as above
Summary of the method: as §1

A549-ACTB-RAB5A [7] = assay: phenotypically active (imaging signature differs from DMSO and reproducible) at any of 0.3-9 uM (binary (1 = active, 0 = inactive)); higher = active
Summary of the method: as §1

A549-CANX-COX4 [8] = assay: as above
Summary of the method: as §1

A549-GM130-SQSTM1 [9] = assay: as above
Summary of the method: as §1

A549-TP53BP1-CLTA [10] = assay: as above
Summary of the method: as §1

A549-TUBA1B-RELA [11] = assay: as above
Summary of the method: as §1

HepG2-ACTB-RAB5A = assay: as above
Summary of the method: as §1

HepG2-CANX-COX4 = assay: as above
Summary of the method: as §1

HepG2-GM130-SQSTM1 [12] = assay: as above
Summary of the method: as §1

HepG2-TP53BP1-CLTA = assay: as above
Summary of the method: as §1

HepG2-TUBA1B-RELA = assay: as above
Summary of the method: as §1

WPMY1-CANX-COX4 = assay: as above
Summary of the method: as §1

WPMY1-GM130-SQSTM1 = assay: as above
Summary of the method: as §1

WPMY1-TP53BP1-CLTA = assay: as above
Summary of the method: as §1

WPMY1-TUBA1B-RELA = assay: as above
Summary of the method: as §1

SMILES: COc1cc2nc(N3CCCN(C)CC3)nc(NC3CCN(Cc4ccccc4)CC3)c2cc1OC
- lowest phenotypically active concentration (A549-ACTB-RAB5A [1]): ≤ 0.3 µM
- lowest phenotypically active concentration (A549-CANX-COX4 [2]): 1 µM
- lowest phenotypically active concentration (A549-GM130-SQSTM1 [3]): ≤ 0.3 µM
- lowest phenotypically active concentration (A549-TP53BP1-CLTA [4]): 1 µM
- lowest phenotypically active concentration (A549-TUBA1B-RELA [5]): ≤ 0.3 µM
- lowest phenotypically active concentration (HepG2-GM130-SQSTM1 [6]): ≤ 0.3 µM
- phenotypically active (A549-ACTB-RAB5A [7]): 1 (active)
- phenotypically active (A549-CANX-COX4 [8]): 1 (active)
- phenotypically active (A549-GM130-SQSTM1 [9]): 1 (active)
- phenotypically active (A549-TP53BP1-CLTA [10]): 1 (active)
- phenotypically active (A549-TUBA1B-RELA [11]): 1 (active)
- phenotypically active (HepG2-ACTB-RAB5A): 1 (active)
- phenotypically active (HepG2-CANX-COX4): 1 (active)
- phenotypically active (HepG2-GM130-SQSTM1 [12]): 1 (active)
- phenotypically active (HepG2-TP53BP1-CLTA): 1 (active)
- phenotypically active (HepG2-TUBA1B-RELA): 1 (active)
- phenotypically active (WPMY1-CANX-COX4): 1 (active)
- phenotypically active (WPMY1-GM130-SQSTM1): 1 (active)
- phenotypically active (WPMY1-TP53BP1-CLTA): 1 (active)
- phenotypically active (WPMY1-TUBA1B-RELA): 1 (active)

SMILES: Nc1ccc(-c2cccc3c(=O)cc(N4CCOCC4)oc23)cc1
- lowest phenotypically active concentration (A549-ACTB-RAB5A [1]): 3 µM
- lowest phenotypically active concentration (A549-CANX-COX4 [2]): 9 µM
- lowest phenotypically active concentration (A549-GM130-SQSTM1 [3]): 9 µM
- lowest phenotypically active concentration (A549-TP53BP1-CLTA [4]): 9 µM
- lowest phenotypically active concentration (A549-TUBA1B-RELA [5]): 9 µM
- lowest phenotypically active concentration (HepG2-GM130-SQSTM1 [6]): 3 µM
- phenotypically active (A549-ACTB-RAB5A [7]): 1 (active)
- phenotypically active (A549-CANX-COX4 [8]): 1 (active)
- phenotypically active (A549-GM130-SQSTM1 [9]): 1 (active)
- phenotypically active (A549-TP53BP1-CLTA [10]): 1 (active)
- phenotypically active (A549-TUBA1B-RELA [11]): 1 (active)
- phenotypically active (HepG2-ACTB-RAB5A): 1 (active)
- phenotypically active (HepG2-CANX-COX4): 1 (active)
- phenotypically active (HepG2-GM130-SQSTM1 [12]): 1 (active)
- phenotypically active (HepG2-TP53BP1-CLTA): 1 (active)
- phenotypically active (HepG2-TUBA1B-RELA): 1 (active)
- phenotypically active (WPMY1-CANX-COX4): 1 (active)
- phenotypically active (WPMY1-GM130-SQSTM1): 1 (active)
- phenotypically active (WPMY1-TP53BP1-CLTA): 1 (active)
- phenotypically active (WPMY1-TUBA1B-RELA): 1 (active)

SMILES: O=C(NCc1cccc(O)c1)Nc1nc(-c2ccncc2)cs1 [RKI 1447 dihydrochloride]
- lowest phenotypically active concentration (A549-ACTB-RAB5A [1]): ≤ 0.3 µM
- lowest phenotypically active concentration (A549-CANX-COX4 [2]): ≤ 0.3 µM
- lowest phenotypically active concentration (A549-GM130-SQSTM1 [3]): ≤ 0.3 µM
- lowest phenotypically active concentration (A549-TP53BP1-CLTA [4]): ≤ 0.3 µM
- lowest phenotypically active concentration (A549-TUBA1B-RELA [5]): ≤ 0.3 µM
- lowest phenotypically active concentration (HepG2-GM130-SQSTM1 [6]): ≤ 0.3 µM
- phenotypically active (A549-ACTB-RAB5A [7]): 1 (active)
- phenotypically active (A549-CANX-COX4 [8]): 1 (active)
- phenotypically active (A549-GM130-SQSTM1 [9]): 1 (active)
- phenotypically active (A549-TP53BP1-CLTA [10]): 1 (active)
- phenotypically active (A549-TUBA1B-RELA [11]): 1 (active)
- phenotypically active (HepG2-ACTB-RAB5A): 1 (active)
- phenotypically active (HepG2-CANX-COX4): 1 (active)
- phenotypically active (HepG2-GM130-SQSTM1 [12]): 1 (active)
- phenotypically active (HepG2-TP53BP1-CLTA): 1 (active)
- phenotypically active (HepG2-TUBA1B-RELA): 1 (active)
- phenotypically active (WPMY1-CANX-COX4): 1 (active)
- phenotypically active (WPMY1-GM130-SQSTM1): 1 (active)
- phenotypically active (WPMY1-TP53BP1-CLTA): 1 (active)
- phenotypically active (WPMY1-TUBA1B-RELA): 1 (active)

SMILES: NC(=O)Nc1cc(-c2cccc(F)c2)sc1C(=O)N[C@H]1CCCNC1 [AZD 7762 hydrochloride]
- lowest phenotypically active concentration (A549-ACTB-RAB5A [1]): 1 µM
- lowest phenotypically active concentration (A549-CANX-COX4 [2]): 1 µM
- lowest phenotypically active concentration (A549-GM130-SQSTM1 [3]): ≤ 0.3 µM
- lowest phenotypically active concentration (A549-TP53BP1-CLTA [4]): ≤ 0.3 µM
- lowest phenotypically active concentration (A549-TUBA1B-RELA [5]): ≤ 0.3 µM
- lowest phenotypically active concentration (HepG2-GM130-SQSTM1 [6]): ≤ 0.3 µM
- phenotypically active (A549-ACTB-RAB5A [7]): 1 (active)
- phenotypically active (A549-CANX-COX4 [8]): 1 (active)
- phenotypically active (A549-GM130-SQSTM1 [9]): 1 (active)
- phenotypically active (A549-TP53BP1-CLTA [10]): 1 (active)
- phenotypically active (A549-TUBA1B-RELA [11]): 1 (active)
- phenotypically active (HepG2-ACTB-RAB5A): 1 (active)
- phenotypically active (HepG2-CANX-COX4): 1 (active)
- phenotypically active (HepG2-GM130-SQSTM1 [12]): 1 (active)
- phenotypically active (HepG2-TP53BP1-CLTA): 1 (active)
- phenotypically active (HepG2-TUBA1B-RELA): 1 (active)
- phenotypically active (WPMY1-CANX-COX4): 1 (active)
- phenotypically active (WPMY1-GM130-SQSTM1): 1 (active)
- phenotypically active (WPMY1-TP53BP1-CLTA): 1 (active)
- phenotypically active (WPMY1-TUBA1B-RELA): 1 (active)

SMILES: COc1cc(N2CCC(N3CCN(C)CC3)CC2)ccc1Nc1ncnc(Nc2ccccc2S(=O)(=O)C(C)C)n1
- lowest phenotypically active concentration (A549-ACTB-RAB5A [1]): 3 µM
- lowest phenotypically active concentration (A549-CANX-COX4 [2]): 9 µM
- lowest phenotypically active concentration (A549-GM130-SQSTM1 [3]): 3 µM
- lowest phenotypically active concentration (A549-TP53BP1-CLTA [4]): 9 µM
- lowest phenotypically active concentration (A549-TUBA1B-RELA [5]): 9 µM
- lowest phenotypically active concentration (HepG2-GM130-SQSTM1 [6]): 9 µM
- phenotypically active (A549-ACTB-RAB5A [7]): 1 (active)
- phenotypically active (A549-CANX-COX4 [8]): 1 (active)
- phenotypically active (A549-GM130-SQSTM1 [9]): 1 (active)
- phenotypically active (A549-TP53BP1-CLTA [10]): 1 (active)
- phenotypically active (A549-TUBA1B-RELA [11]): 1 (active)
- phenotypically active (HepG2-ACTB-RAB5A): 1 (active)
- phenotypically active (HepG2-CANX-COX4): 1 (active)
- phenotypically active (HepG2-GM130-SQSTM1 [12]): 1 (active)
- phenotypically active (HepG2-TP53BP1-CLTA): 1 (active)
- phenotypically active (HepG2-TUBA1B-RELA): 1 (active)
- phenotypically active (WPMY1-CANX-COX4): 1 (active)
- phenotypically active (WPMY1-GM130-SQSTM1): 1 (active)
- phenotypically active (WPMY1-TP53BP1-CLTA): 1 (active)
- phenotypically active (WPMY1-TUBA1B-RELA): 1 (active)
